Test results from PubChem BioAssay (NCATS).
Records with an inconclusive call do not appear. The source made the active and inactive calls. Unless noted, calls come from the whole dose curve; as a rule, active = well fitted curve in the direction sought with a large enough effect; inconclusive = small, poorly fitted or top-dose-only effect, or another doubt; inactive = no such curve, though single readings can be large; an effect the other way counts as inactive or inconclusive.

Assays:
[1] = target: Voltage-gated inwardly rectifying potassium channel KCNH2 (Homo sapiens) (UniProt Q12809); assay: qHTS Assay for Small Molecule Inhibitors of the Human hERG Channel Activity (AID 588834);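 note: lower thallium flux fluorescence means stronger hERG block; nearly all actives have a fitted effect of over 50% in size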; note: potency is the fitted concentration of half-maximal effect
Chain of Voltage-gated inwardly rectifying potassium channel KCNH2 (Homo sapiens) (Q12809 whole entry, looked up): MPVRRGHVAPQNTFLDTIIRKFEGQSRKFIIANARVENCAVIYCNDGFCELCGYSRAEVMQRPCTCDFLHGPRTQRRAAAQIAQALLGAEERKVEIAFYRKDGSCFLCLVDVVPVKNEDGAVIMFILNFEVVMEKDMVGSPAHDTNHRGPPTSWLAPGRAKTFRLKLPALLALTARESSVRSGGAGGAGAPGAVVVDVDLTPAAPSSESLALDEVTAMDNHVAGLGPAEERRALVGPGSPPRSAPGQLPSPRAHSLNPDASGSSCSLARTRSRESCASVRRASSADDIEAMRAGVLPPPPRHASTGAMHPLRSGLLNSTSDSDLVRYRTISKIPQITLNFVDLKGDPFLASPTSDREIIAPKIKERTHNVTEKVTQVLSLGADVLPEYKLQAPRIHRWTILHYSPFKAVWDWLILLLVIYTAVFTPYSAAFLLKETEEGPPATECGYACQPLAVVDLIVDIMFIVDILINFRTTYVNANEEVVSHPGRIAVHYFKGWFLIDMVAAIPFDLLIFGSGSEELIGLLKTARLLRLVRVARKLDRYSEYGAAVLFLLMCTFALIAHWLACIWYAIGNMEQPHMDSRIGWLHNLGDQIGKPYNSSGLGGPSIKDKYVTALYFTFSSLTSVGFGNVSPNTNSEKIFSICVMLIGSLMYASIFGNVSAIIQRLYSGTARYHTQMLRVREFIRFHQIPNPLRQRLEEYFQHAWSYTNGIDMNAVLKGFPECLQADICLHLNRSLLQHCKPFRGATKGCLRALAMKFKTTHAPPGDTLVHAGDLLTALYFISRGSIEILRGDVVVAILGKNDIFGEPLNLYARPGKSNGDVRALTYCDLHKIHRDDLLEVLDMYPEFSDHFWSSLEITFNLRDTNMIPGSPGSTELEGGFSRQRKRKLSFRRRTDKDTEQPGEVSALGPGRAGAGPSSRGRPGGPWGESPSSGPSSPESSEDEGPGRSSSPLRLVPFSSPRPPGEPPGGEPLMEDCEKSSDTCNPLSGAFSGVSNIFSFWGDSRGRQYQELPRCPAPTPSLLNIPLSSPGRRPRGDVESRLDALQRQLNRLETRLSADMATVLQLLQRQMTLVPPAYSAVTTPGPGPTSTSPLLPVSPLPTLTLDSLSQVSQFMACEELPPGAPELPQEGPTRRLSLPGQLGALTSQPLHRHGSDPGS
Outline: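 U2OS cells transduced with hERG via BacMam (MOI ~100), plated 2000/well, loaded with FluxOR thallium dye, compound ~10 min, then stimulation buffer; fluorescence decrease read kinetically; AC50 from Hill fits.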

[2] = target: Luciferin 4-monooxygenase (Photinus pyralis) (UniProt P08659); assay: Biochemical firefly luciferase enzyme assay for NPC (AID 624030); note: nearly all actives have a fitted effect of over 70% in size; note: potency is the fitted concentration of half-maximal effect
Chain of Luciferin 4-monooxygenase (Photinus pyralis) (P08659 whole entry, looked up): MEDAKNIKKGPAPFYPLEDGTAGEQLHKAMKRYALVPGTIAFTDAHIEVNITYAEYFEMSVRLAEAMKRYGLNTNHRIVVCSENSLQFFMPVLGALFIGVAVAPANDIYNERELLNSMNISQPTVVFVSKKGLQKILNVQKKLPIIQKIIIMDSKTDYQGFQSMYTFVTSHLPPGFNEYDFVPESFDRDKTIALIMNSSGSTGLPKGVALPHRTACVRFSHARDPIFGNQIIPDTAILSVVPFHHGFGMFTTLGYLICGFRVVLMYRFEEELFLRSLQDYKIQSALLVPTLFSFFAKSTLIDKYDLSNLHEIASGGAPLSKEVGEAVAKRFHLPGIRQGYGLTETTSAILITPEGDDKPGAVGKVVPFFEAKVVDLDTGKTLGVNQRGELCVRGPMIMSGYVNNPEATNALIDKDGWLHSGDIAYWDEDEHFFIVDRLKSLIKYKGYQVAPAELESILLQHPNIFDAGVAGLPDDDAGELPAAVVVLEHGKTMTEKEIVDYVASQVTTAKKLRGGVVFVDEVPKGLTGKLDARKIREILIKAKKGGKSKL
Outline: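 Direct inhibition of firefly luciferase enzyme (10 nM final, 50 mM Tris Acetate) assessed by luminescence within 5 minutes. Percent activity scaled between DMSO and PTC124 positive control, with concentration-effect curves classified by fit quality and response.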

[3] = S16 Schwann cell PMP22 intronic element firefly luciferase assay (AID 624032); note: nearly all actives have a fitted effect of over 30% in size; note: potency is the fitted concentration of half-maximal effect
Outline: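 Luciferase reporter of PMP22 intronic-element expression in stably transfected S16 rat Schwann cells, read by ONE-Glo luminescence after 24 h compound exposure at 37 C. Activity scaled between DMSO (0%) and positive-control PTC124; concentration-effect curves quality-classified.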

[4] = S16 Schwann cell viability assay (CellTiter-Glo assay) (AID 624031);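 note: cellular ATP luminescence as a viability measure; series mostly up to about 58 µM; nearly all actives have a fitted effect of over 70% in size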
Outline: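 Luminescent ATP read-out (CellTiter-Glo) after 24 h compound exposure of native S16 rat Schwann cells at 37 °C. Signals were normalized between cell-free wells and DMSO-treated cells, set as 0% activity.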

[5] = S16 Schwann cell PMP22 intronic element beta-lactamase assay (AID 624044; calls by dose curve; note: nearly all actives have a fitted effect of over 15% in size)
Outline: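 Rat S16 Schwann cells with beta-Lac driven by a PMP22 intronic element, compound-treated 24 h at 37 °C. LiveBLAzer FRET B/G read: 460 nm normalized to potassium clavulanate vs DMSO; 535 nm FRET as viability; concentration-effect curves classified.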

Measured: Potency

O=C(NCCCN1CCOCC1)c1ccc(Cl)cc1
inactive: [1] | [2] | [3]

NCc1ccc(S(N)(=O)=O)cc1
inactive: all assays above

Cc1cc(OI)c(C(C)C)cc1-c1cc(C(C)C)c(OI)cc1C
inactive: all assays above

NC(=O)CC[C@@H](N)C(=O)O
inactive: all assays above

O=C(Cn1ccnc1[N+](=O)[O-])NCc1ccccc1
inactive: all assays above

O=C(O)c1cc(=O)c2ccccc2o1
inactive: [1] | [2] | [3]

Nc1ccc(C(=O)Oc2ccccc2)c(O)c1
active: [2] 6.42 µM
inactive: all other assays above

CC1CCN(CCCC(=O)c2ccc(F)cc2)CC1
inactive: [2] | [3]

COc1ccccc1Oc1c(NS(=O)(=O)c2ccc(C(C)(C)C)cc2)nc(-c2ncccn2)nc1OCCO
not listed: [4]
inactive: all other assays above

Cc1ccsc1C(=CCCN1CCC[C@@H](C(=O)O)C1)c1sccc1C
inactive: [1] | [2] | [5]

O=S1(=O)OC(c2ccc(O)cc2)(c2ccc(O)cc2)c2ccccc21
active: [3] 10.2 µM
inactive: [1] | [4] | [5]

CC(=O)Nc1ccc(OCCOCCOc2ccc(NC(C)=O)cc2)cc1
not listed: [4]
inactive: all other assays above

CCOc1ccc(C(=O)OCCN(CC)CC)cc1
inactive: [2] | [4] | [3]

O=C(/C=C/c1ccccc1)OCc1ccccc1
inactive: [3]

O=C(O)Cn1c(C(=O)Nc2nc(-c3ccccc3Cl)cs2)cc2ccccc21
inactive: [1] | [3] | [5]
active: [2] 12.8 µM

CCCCC1(COC(=O)CCC(=O)O)C(=O)N(c2ccccc2)N(c2ccccc2)C1=O
not listed: [4]
inactive: all other assays above

CN1CCCN=C1COC(=O)C(O)(c1ccccc1)C1CCCCC1 (stereo not drawn)
active: [1] 2.82 µM
inactive: [2] | [3] | [5]

CCN1CC(CCN2CCOCC2)C(c2ccccc2)(c2ccccc2)C1=O (stereo not drawn)
not listed: [4]
inactive: all other assays above
